Tat export inh = E. coli Tat export inhibitors, primary screen, MC4100, TorA-mCherry reporter, fluorescence, single point; inhibition, % at 10 µM; hit rate 0.036% among 340,000; AID 488895, 2010;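 active means mean replicate inhibition at least 50% and at least half of replicates individually reaching 50%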;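 further: exported cargo escapes ClpAP degradation while cytoplasmic cargo is degraded and loses fluorescence; 0% = median of neutral control wells and 100% = median of NaSCN control wells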
AddAB inh = growth inhibition of E. coli expressing H. pylori AddAB, primary screen, AddAB inhibitor project, absorbance | AID 435030, 2010 | hit rate 0.29% among 330,000 | inhibition, % at 11.9 µM; in the data active means inhibition above about 12%;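 further: 0% = vehicle wells of infected cells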
E coli growth-1 = E. coli growth inhibition, primary screen, OD600; Escherichia coli growth, 23 h; stronger effect = lower value; OD600 absorbance (concentration not given with the values); hit rate 0.21% among 330,000; AID 1053175, 2014;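 active means OD600 absorbance below the run mean of sample wells minus 3.6 SD, in any replicate, cut at about 0.56 in these data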
E coli growth-2 = E. coli V3065 growth inhibition, primary screen, counter-screen for AddAB inhibitor project, absorbance, OD600. 18 h. inhibition, % at 11.9 µM. hit rate 0.27% among 330,000;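 active means inhibition above the campaign's mean inhibition across all tested compounds plus 3 SD, cut at about 9.9% in these data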;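 further: uninfected addAB+ strain grown without phage in ampicillin broth; 0% = DMSO wells and 100% = ciprofloxacin 0.95 µg/ml wells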
phage Ecoli inh = growth loss of phage-infected E. coli, primary screen, RecBCD inhibitor project, absorbance, with phage, HTS. inhibition, % at 11.9 µM. hit rate 0.26% among 360,000. AID 651602, 2012; in the data active means inhibition above about 11%
Starred values were filed as active, the others as inactive; . = not tested or not shown. Only some compounds are listed: those with a hit (about 0.5% of all), similar ones and a draw of the others.

SMILES	Tat export inh	AddAB inh	E coli growth-1	E coli growth-2	phage Ecoli inh
CN(C)CCOc1ccc(-c2c(-c3ccccc3)sc3ccccc23)cc1	13.4	0.2	0.336*	-0.8	2.9
COc1ccc(/C=C2\SC(=O)N(CCNC(=O)C3CC(=O)N(c4ccccc4)C3)C2=O)cc1 (stereo unspecified)	6.7	9.1	0.705	12.0*	3.1
CC(=NNc1nc(-c2ccccc2F)nc2ccccc12)c1ccccc1O	.	.	0.658	.	.
O=C(/C=C/c1ccccc1)NC(=S)NNC(=O)c1cnccn1	2.4	11.0	.	11.3*	8.9
O=[N+]([O-])c1nn(-c2ccccc2)n(O)c1=NC1CCN(Cc2ccccc2)CC1	4.4	8.0	0.591	10.3*	5.0
CCC1OC(=O)C(C)C(OC2C[C@@](C)(OC)C(O)C(C)O2)C(C)C(OC2OC(C)CC(N(C)C)C2O)[C@](C)(O)CC(C)C(=NOCOCCOC)C(C)C(O)[C@]1(C)O (stereo partly specified)	.	.	0.577	.	.
S=C(NCc1ccccc1)Nc1ccc(Cl)cc1	-6.6	4.0	0.602	6.3	5.0
CC(=O)Nc1cccc(C(=O)/C=C/c2ccc[nH]2)c1	-15.3	8.3	0.601	10.7*	7.3
S=C(Nc1ccc(Oc2ccc(NC(=S)NC3CCCCC3)cc2)cc1)NC1CCCCC1	1.5	4.3	0.684	5.0	-0.2
CCn1c(CCn2c3ccccc3c3ccccc32)n[nH]c1=S	50.3*	2.8	0.678	3.6	5.4
Fc1ccc(Nc2nc(NCc3ccco3)c3ccccc3n2)cc1	-79.6	0.8	0.364*	1.4	1.0
CCCCNC(=S)Nc1ccc(C(F)(F)F)cc1	-0.5	11.0	0.565	11.1*	10.3
O=C(NC(=S)NNC(=O)c1ccco1)c1ccccc1	0.3	-7.8	0.508*	-6.5	-4.0
O=[N+]([O-])c1ccc(C=Nc2ccc(Cl)c([N+](=O)[O-])c2)s1	1.5	.	.	.	9.6
CCCCCCCCC(=O)N1CCN(c2cc3c(cc2F)c(=O)c(C(=O)O)cn3CC)CC1	8.5	-0.9	0.415*	2.5	0.1
CCC(C)(O)C(=O)NC1CCCN1C(=O)C=Cc1ccccc1 (stereo unspecified)	.	.	0.662	.	.
CC(C)(C)OC(=O)Nc1ccc(C(NC(=O)OC(C)(C)C)C(=O)OC(C)(C)C)cc1 (stereo unspecified)	.	.	0.67	.	.
CCn1cc(C(=O)Nc2ccccc2)c(=O)c2ccc(C)nc21	.	4.7	0.749	-1.1	.
Oc1ccc2ccccc2c1C=NNc1nnc(-c2ncc[nH]2)c2ccccc12	.	.	0.674	.	.
COc1cc(C=NN=C(N)N)ccc1OCc1ccc(Cl)cc1	.	.	0.509*	.	.
CCCCc1n[nH]c2c1C(=NO)CC(c1ccccc1)C2 (stereo unspecified)	.	.	0.691	.	.
COc1ccc(-c2c(C)n([O-])c(C)c(C)[n+]2=O)cc1OC	4.3	1.2	0.693	0.4	-1.3
CC=C(C)C(=O)Nc1cccc(C2=NOC3(C2)CC(C(N)=O)N(C(=O)C=CCC)C3)c1 (stereo unspecified)	.	.	0.67	.	.
O=c1[nH]c(=O)n([C@H]2C[C@H](O)[C@@H](CO)O2)cc1I	13.4	3.3	.	4.3	10.0
Cc1nnsc1C(=O)NNc1c(Cl)cccc1Cl	5.7	5.4	0.476*	2.2	3.1
SMILES	Tat export inh	AddAB inh	E coli growth-1	E coli growth-2	phage Ecoli inh
OC(c1cc(C(F)(F)F)nc2c(C(F)(F)F)cccc12)C1CCCCN1 (stereo unspecified)	0.5	-2.1	0.424*	0.9	6.4
Clc1ccc2c(c1)c1cc(Cl)ccc1n2CN1CCOCC1	5.5	3.3	0.0885*	-1.7	1.1
CNS(=O)(=O)c1cccc(C(=O)OCC(=O)Nc2cc(F)ccc2F)c1	-11.9	3.3	0.7	10.6*	0.4
CC(=O)N1N=C(c2cccc([N+](=O)[O-])c2)OC1c1ccc(Br)cc1 (stereo unspecified)	15.9	-0.8	0.654	1.2	1.5
COc1cc2cccc(OC)c(=O)c2c(O)c1OC	-0.8	0.5	0.739	-1.2	5.8
OCCNc1nc(Nc2ccc(Br)cc2)nc2ccccc12	.	-2.1	0.404*	-1.4	4.0
Cc1ccc2ccc(C(Nc3ccccn3)c3ccccc3)c(O)c2n1 (stereo unspecified)	-2.7	2.9	0.801	-3.1	8.2
Cc1nc2ccccn2c1C(=O)NN=Cc1ccc([N+](=O)[O-])o1	.	.	0.516*	.	.
Cc1nnc(NC(=O)c2ccc(N3CCCC3=O)cc2)s1	-2.7	.	0.683	.	5.7
O=C(NN=C1CCSc2ccc(F)cc21)c1cccnc1	.	.	0.659	.	.
C/C=C1\NC(=O)[C@H](CC(N)=O)N(C)C(=O)C([C@@H](C)O)NC(=O)C(CCCc2ccc(OC)cc2)NC(=O)[C@H](C(C)C)NC(=O)/C(=C\C)NC(=O)[C@H](O)[C@@H](C[C@@H](O)CCCCCCC)NC(=O)[C@H](C)NC(=O)CN(C)C(=O)[C@H](CCC(N)=O)NC1=O (stereo partly specified)	11.9	.	0.519*	.	1.0
CCc1cccc2c1Sc1ccccc1CC2N1CCNCC1 (stereo unspecified)	-4.4	3.5	0.61	1.4	3.4
O=c1cnnc(NN=Cc2ccccn2)[nH]1	.	.	0.426*	.	.
CCCCCCCCCCCCCCCC[N+](C)(C)CC	13.4	-2.3	0.0615*	-1.6	1.6
O=C(O)CCC(=O)Nc1nnc(C(F)(F)F)s1	1.2	1.2	0.769	-1.3	2.2
CCC(=O)N1CCN(c2ccc(Cl)cc2NC(=O)c2ccc([N+](=O)[O-])o2)CC1	1.5	3.1	0.723	2.8	2.1
CSc1cccc(NC(=O)CCNC(=O)c2ccco2)c1	1.6	7.3	0.659	5.5	3.2
COc1ccc2cc(C(=O)C3CCCN(C(=O)Cc4c(C)noc4C)C3)ccc2c1 (stereo unspecified)	-1.7	1.1	0.544*	-2.3	-1.9
NC(=S)Cc1ccc(Cl)cc1Cl	-4.2	1.3	0.648	2.5	4.7
O=C(NN=Cc1ccc(Cl)cc1)Nc1ccccc1	.	.	0.713	.	.
CC(C)CC(C(=O)O)N1C(=O)C2C3CC(C2C1=O)C1C(c2ccccc2)c2sc(=O)[nH]c2SC31 (stereo unspecified)	-7.7	3.8	0.506*	0.8	4.8
COC(=O)c1c(NC(=S)NN2CCN(C)CC2)sc2c1CCC(C)C2 (stereo unspecified)	13.8	-3.0	0.485*	-5.1	2.9
S=C1SCN(Cc2ccccn2)CN1Cc1ccco1	-5.5	0.7	0.519*	0.3	0.1
CCc1ccc2[nH]c3nc(N/N=C/c4ccc(O)cc4O)nnc3c2c1	-19.5	11.2	.	11.1*	8.5
NC(N)=NN=Cc1ccc(OCc2ccc(Cl)cc2)cc1	.	.	0.045*	.	.
c1ccc(CNc2nc(N3CCN(Cc4ccccc4)CC3)nc3ccccc23)cc1	.	1.5	0.484*	1.0	2.7
O=C(NCc1ccccn1)C1CC1C(NP(=O)(c1ccccc1)c1ccccc1)c1ccccc1 (stereo unspecified)	.	.	0.672	.	.
CCCCCCCCCCn1c2c(c(=N)c3c1CCC3)CCC2	0.8	4.9	0.224*	8.2	8.0
O=C(Nc1ccccc1)Nc1cccc(Cl)c1	-4.3	5.0	0.503*	4.6	9.7
O=C(NC1=NCCS1)c1ccc(N2CCCC2=O)cc1	-8.9	0.9	0.529*	-0.2	4.6

Screens from PubChem.
